According to the supplement of paper PMC12669032:

Key:
Assay in all cases: growth AUC relative to DMSO control (median of replicates) (fraction); higher = more growth (less inhibition), active = hit call of the paper
Conditions in all cases: 20 µM; 24 h;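 active = AUC reduced over 20% with Padj below 0.05 in at least 2 of 3 replicates; inactive = otherwise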
[1] = test system: Coprococcus comes
In short: (§1)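 Gut bacterial monocultures in mGAM were treated with 20 µM compound (1% DMSO) and grown anaerobically at 37 °C in round-bottom 96-well plates from OD600 0.05. OD600 was read hourly for 24 h, with the minimum OD set to 0. Area under the growth curve was normalised to the plate median of solvent-only wells, or to row and column medians on the industrial chemical plate. Each value is the median of three biological replicates, each grown on a separate day.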

[2] = test system: Escherichia coli ED1a
In short: as §1

[3] = test system: Escherichia coli IAI1
In short: as §1

[4] = test system: Eubacterium rectale
In short: as §1

[5] = test system: Fusobacterium nucleatum subsp. animalis
In short: as §1

[6] = test system: Lactobacillus gasseri
In short: as §1

[7] = test system: Lactobacillus paracasei
In short: as §1

[8] = test system: Odoribacter splanchnicus
In short: as §1

[9] = test system: Parabacteroides distasonis
In short: as §1

[10] = test system: Parabacteroides merdae
In short: as §1

[11] = test system: Roseburia intestinalis
In short: as §1

[12] = test system: Streptococcus salivarius
In short: as §1

Measured: growth AUC

O=c1oc2ccccc2c(O)c1C1CC(c2ccc(OCc3ccc(C(F)(F)F)cc3)cc2)Cc2ccccc21 (mixture of isomers)
active: [4] 0.431 | [6] 0.484 | [7] 0.631 | [9] 0.031 | [10] 0.251 | [11] 0.411 | [12] 0.212
inactive: [1] 0.858 | [2] 1.03 | [3] 1.04 | [5] 1.02 | [8] 0.989

CC(C)N(C(=O)CCl)c1ccccc1
inactive: [1] 0.961 | [2] 0.982 | [3] 1.02 | [4] 0.923 | [5] 0.911 | [6] 1.17 | [7] 0.946 | [8] 0.942 | [9] 0.992 | [10] 0.982 | [11] 0.963 | [12] 1.04

CCOC(=O)/C=C(C)/C=C/C[C@@H](C)CCCC(C)C
inactive: [1] 0.979 | [2] 1 | [3] 0.997 | [4] 1.03 | [5] 1.15 | [6] 1.13 | [7] 1.01 | [8] 0.954 | [9] 1.02 | [10] 0.989 | [11] 1.09 | [12] 0.972

COP(=S)(NC(C)C)Oc1ccccc1C(=O)OC(C)C (stereo not given)
inactive: [1] 1.03 | [2] 1.02 | [3] 0.988 | [4] 0.92 | [5] 1.08 | [6] 0.984 | [7] 0.962 | [8] 1.07 | [10] 0.931 | [11] 0.938 | [12] 0.977
active: [9] 0.53

CC(C)OC(=O)Nc1cccc(Cl)c1
inactive: [1] 1.02 | [2] 1.01 | [3] 0.965 | [4] 1.07 | [5] 1.06 | [6] 0.85 | [7] 0.985 | [8] 1.13 | [9] 0.965 | [10] 1.06 | [11] 0.906 | [12] 0.981

CNC(=O)O/N=C/C(C)(C)SC
inactive: [1] 1.01 | [2] 1.01 | [3] 1.03 | [4] 0.966 | [5] 0.939 | [6] 1.12 | [7] 0.99 | [8] 1 | [9] 1.03 | [10] 0.961 | [11] 1.03 | [12] 1.06

CC(C)(C)c1ccc(CSc2cnn(C(C)(C)C)c(=O)c2Cl)cc1
inactive: [1] 0.976 | [2] 1 | [3] 0.986 | [4] 0.966 | [5] 1.05 | [6] 0.945 | [7] 1.16 | [8] 1.07 | [9] 0.988 | [10] 0.962 | [11] 0.979 | [12] 0.986

CNC(=O)N(C)c1nc2ccccc2s1
inactive: [1] 0.992 | [2] 0.999 | [3] 0.991 | [4] 0.958 | [5] 0.971 | [6] 0.994 | [7] 0.949 | [8] 0.988 | [9] 0.972 | [10] 1.02 | [11] 0.989 | [12] 1

CNC(=O)Oc1cc(C)c(S(C)=O)c(C)c1 (stereo not given)
inactive: [1] 0.997 | [2] 1.01 | [3] 0.97 | [4] 0.884 | [5] 1.09 | [6] 0.963 | [7] 0.952 | [8] 0.996 | [9] 1 | [10] 1.05 | [11] 0.965 | [12] 1.01

CNC(=S)S
inactive: [1] 1.03 | [2] 1.02 | [3] 1.02 | [4] 1.03 | [5] 1.08 | [6] 1.02 | [7] 1.1 | [8] 1.05 | [9] 1.03 | [10] 1.05 | [11] 1.1 | [12] 0.997

OC(Cc1ccccc1Cl)(Cn1cncn1)C1(Cl)CC1 (stereo not given)
inactive: [1] 0.963 | [2] 0.993 | [3] 0.941 | [4] 0.849 | [5] 0.897 | [6] 1.16 | [7] 1.02 | [8] 0.95 | [9] 1.01 | [10] 0.977 | [11] 1.05 | [12] 0.998

CCCC1COC(Cn2cncn2)(c2ccc(Cl)cc2Cl)O1 (stereo not given)
inactive: [1] 0.941 | [2] 0.979 | [3] 0.972 | [5] 1 | [6] 0.968 | [7] 0.936 | [8] 0.977 | [9] 0.837 | [10] 0.855 | [11] 0.995 | [12] 0.964
active: [4] 0.545

CCOC(=O)C(C)OC(=O)c1cc(Oc2ccc(C(F)(F)F)cc2Cl)ccc1[N+](=O)[O-] (stereo not given)
active: [9] 0.789 | [11] 0.78
inactive: [1] 0.933 | [2] 1.01 | [3] 0.964 | [4] 1.01 | [5] 0.999 | [6] 0.86 | [7] 0.973 | [8] 0.891 | [10] 0.885 | [12] 0.903

CN(C)C(=S)SSC(=S)N(C)C
inactive: [1] 0.833 | [2] 0.973 | [3] 0.973 | [4] 0.83 | [5] 1.09 | [6] 0.875 | [7] 1.02 | [9] 0.928 | [10] 0.852 | [11] 0.822 | [12] 0.956
active: [8] 0.0343

CN(C)C(=O)C(c1ccccc1)c1ccccc1
inactive: [1] 0.974 | [2] 0.98 | [3] 0.977 | [4] 1.11 | [5] 0.975 | [6] 1 | [7] 0.887 | [8] 0.957 | [9] 1 | [10] 1 | [11] 0.964 | [12] 0.995

CCC(C)c1ccccc1OC(=O)NC (stereo not given)
inactive: [1] 1.01 | [2] 0.968 | [3] 0.974 | [4] 0.964 | [5] 0.998 | [6] 1.07 | [7] 0.918 | [8] 1.08 | [9] 1.03 | [10] 0.986 | [11] 0.963 | [12] 1.04

CN=C=S
inactive: [1] 1 | [2] 1 | [3] 1.01 | [4] 0.972 | [5] 0.977 | [6] 0.962 | [7] 1.04 | [8] 1.06 | [9] 1.08 | [10] 1 | [11] 0.997 | [12] 0.994

Nc1c(Cl)cc([N+](=O)[O-])cc1Cl
inactive: [1] 1.01 | [2] 0.951 | [3] 0.962 | [4] 1.08 | [5] 0.898 | [6] 0.923 | [7] 1.1 | [8] 1.03 | [9] 0.933 | [10] 0.93 | [11] 0.925 | [12] 0.956

CC(C)(C)C(=O)C(Oc1ccc(Cl)cc1)n1cncn1 (stereo not given)
inactive: [1] 1.03 | [2] 1.02 | [3] 1.02 | [4] 1.05 | [5] 0.974 | [6] 1.05 | [7] 1.02 | [8] 1.04 | [9] 1.03 | [10] 0.985 | [11] 1.03 | [12] 1.01

Nc1cccc(Cl)c1Cl
inactive: [1] 1.01 | [2] 1.04 | [3] 1.03 | [4] 0.947 | [5] 1.1 | [6] 1.05 | [7] 0.962 | [8] 0.991 | [9] 1.02 | [10] 0.998 | [11] 1.02 | [12] 1.01

COc1cc(OC)nc(NC(=O)NS(=O)(=O)c2ncccc2C(F)(F)F)n1
inactive: [1] 1.02 | [2] 0.985 | [3] 0.998 | [4] 1.09 | [5] 1.04 | [6] 1.02 | [7] 0.986 | [8] 1.09 | [9] 1.05 | [10] 1.04 | [11] 1 | [12] 1.01

COCc1c(F)c(F)c(COC(=O)[C@@H]2[C@@H](C=C(Cl)Cl)C2(C)C)c(F)c1F
inactive: [1] 0.981 | [2] 1.03 | [3] 1.02 | [4] 1.09 | [5] 1.09 | [6] 1.03 | [7] 1.04 | [8] 1.03 | [9] 1 | [10] 1.01 | [11] 0.979 | [12] 0.986

c1ccc(-c2ccccc2)cc1
inactive: [1] 0.991 | [2] 1.03 | [3] 1.01 | [4] 1.09 | [5] 1.1 | [6] 0.94 | [7] 0.749 | [8] 0.945 | [9] 1.04 | [10] 0.998 | [11] 1.02 | [12] 0.993

CCOCN(C(=O)CCl)c1c(C)cccc1CC
inactive: [1] 1.01 | [2] 1 | [3] 1.04 | [4] 0.983 | [5] 1.04 | [6] 1.03 | [7] 1.05 | [8] 1.01 | [9] 1.03 | [10] 0.974 | [11] 1.01 | [12] 1

CCOc1cc(C(C)(C)C)ccc1C1COC(c2c(F)cccc2F)=N1 (stereo not given)
inactive: [1] 0.996 | [2] 0.998 | [3] 1.02 | [4] 1 | [5] 1.08 | [6] 0.932 | [7] 1.01 | [8] 1.04 | [9] 0.891 | [10] 0.878 | [11] 0.948 | [12] 1.02
